The values that follow come from PubChem BioAssay (Tox21).

A short description of assay [1]: qHTS RealTime-Glo MT Cell Viability Assay in HEK293 cells - 0 hour (AID 1224880). Also: top concentration of the series differs between compounds; nearly all actives have a fitted effect of over 45% in size. In a few lines:
(§1)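 Luminescence readout at each listed time point; HEK293, 600 cells/well, RealTime-Glo MT reagent added with cells; compounds pinned (23 nL in DMSO) after 5 h at 37 C; continuous culture at 37 C.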

Assay [2] is described as follows: A CellTox Green Cytotoxicity Assay to monitor cytotoxicity in HEK293 cells - 32 hour (AID 1224881). Also: nearly all actives have a fitted effect of over 40% in size. The method in brief: (§2)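 Read-out: fluorescence of a cell-impermeant cyanine dye staining DNA of dead cells, proportional to cytotoxicity. HEK293, 600 cells/well with reagent, compound (23 nL DMSO) added after 5 h; reads at 0, 8, 16, 24, 32, 40 h.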
Assay [3] can be described thus: A CellTox Green Cytotoxicity Assay to monitor cytotoxicity in HepG2 cells - 0 hour (AID 1224882). Also: nearly all actives have a fitted effect of over 35% in size. The method in brief:
(§3)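 HepG2, 600 cells/well premixed w/ CellTox Green; 5 h settle, 37 C/5% CO2; pintool cpd add (DMSO); 37 C, 40 h; fluorescence read at 0, 8, 16, 24, 32, 40 h.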

A short description of assay [4]: A CellTox Green Cytotoxicity Assay to monitor cytotoxicity in HepG2 cells - 32 hour (AID 1224883). Also: nearly all actives have a fitted effect of over 50% in size. The method in brief:
as §3

The nature of assay [5]: A CellTox Green Cytotoxicity Assay to monitor cytotoxicity in HEK293 cells - 8 hour (AID 1224884). Also: nearly all actives have a fitted effect of over 35% in size. In a few lines:
as §2

Assay [6] in a line: qHTS RealTime-Glo MT Cell Viability Assay in HepG2 cells - 16 hour (AID 1224885). Also: nearly all actives have a fitted effect of over 50% in size. The method in brief: (§4)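 Cell number in HepG2 cultures estimated from NanoLuc luminescence generated by metabolic reduction of a prosubstrate by living cells. The homogeneous, nonlytic format allowed repeated reads at 0, 8, 16, 24, 32 and 40 h of compound exposure.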
For orientation: In qHTS, concentration-response curves come from the screen itself.

Assay [7] in a line: qHTS RealTime-Glo MT Cell Viability Assay in HEK293 cells - 24 hour (AID 1224886). Also: top concentration of the series differs between compounds; nearly all actives have a fitted effect of over 50% in size. In a few lines:
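Homogeneous bioluminescent viability format in HEK293 cells (600 cells/well). Following 5 h at 37 C/5% CO2, 23 nL compound was pintooled; the signal was measured repeatedly during 40 h incubation.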

A short description of assay [8]: qHTS RealTime-Glo MT Cell Viability Assay in HEK293 cells - 8 hour (AID 1224887). Also: top concentration of the series differs between compounds; nearly all actives have a fitted effect of over 50% in size. The method in brief:
as §1

Assay [9] is described as follows: A CellTox Green Cytotoxicity Assay to monitor cytotoxicity in HEK293 cells - 16 hour (AID 1224888). Also: nearly all actives have a fitted effect of over 35% in size. In a few lines:
as §2

The nature of assay [10]: qHTS RealTime-Glo MT Cell Viability Assay in HepG2 cells - 0 hour (AID 1224889). Also: nearly all actives have a fitted effect of over 50% in size. In a few lines:
as §4

The nature of assay [11]: A CellTox Green Cytotoxicity Assay to monitor cytotoxicity in HepG2 cells - 8 hour (AID 1224890). Also: nearly all actives have a fitted effect of over 45% in size. The method in brief: as §3
The nature of assay [12]: qHTS assay to identify small molecule antagonists of the estrogen receptor alpha (ER-alpha) signaling pathway using the BG1 cell line in the presence of 0.1 nM 17-beta-estradiol - cell viability counter screen (AID 1259241). Also: nearly all actives have a fitted effect of over 40% in size. The method in brief: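 Live-cell protease activity (CellTiter-Fluor fluorescence, 30 min) was read in the same wells after VM7Luc4E2 cells had been exposed to compounds with 0.1 nM 17beta-estradiol for 22 hr at 37C.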

Assay [13] in a line: qHTS assay to identify small molecule antagonists of the androgen receptor (AR) signaling pathway using the MDA cell line in the presence of 0.5 nM R1881 - cell viability counter screen (AID 1259242). Also: nearly all actives have a fitted effect of over 45% in size. The method in brief:
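Live-cell protease fluorescence, CellTiter-Fluor, 30 min at 37C. Cells: MDA-kb2, 3,000/well, preincubated 5 hr. Compounds plus 0.5 nM R1881 final, 16 hr, 37C, 0% CO2.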

Assay [14] deals with Estrogen receptor (Homo sapiens) (UniProt P03372). As to the kind of experiment: qHTS assay to identify small molecule antagonists of the estrogen receptor alpha (ER-alpha) signaling pathway using the BG1 cell line in the presence of 0.1 nM 17-beta-estradiol (AID 1259244). Also: nearly all actives have a fitted effect of over 50% in size. In a few lines: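 Luminescence after ONE-Glo (30 min, room temperature) measured ERE-luciferase activity in VM7Luc4E2 cells treated 22 h with compound and 0.1 nM final 17beta-estradiol as stimulator.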
Chain of Estrogen receptor (Homo sapiens) (P03372 whole entry, looked up): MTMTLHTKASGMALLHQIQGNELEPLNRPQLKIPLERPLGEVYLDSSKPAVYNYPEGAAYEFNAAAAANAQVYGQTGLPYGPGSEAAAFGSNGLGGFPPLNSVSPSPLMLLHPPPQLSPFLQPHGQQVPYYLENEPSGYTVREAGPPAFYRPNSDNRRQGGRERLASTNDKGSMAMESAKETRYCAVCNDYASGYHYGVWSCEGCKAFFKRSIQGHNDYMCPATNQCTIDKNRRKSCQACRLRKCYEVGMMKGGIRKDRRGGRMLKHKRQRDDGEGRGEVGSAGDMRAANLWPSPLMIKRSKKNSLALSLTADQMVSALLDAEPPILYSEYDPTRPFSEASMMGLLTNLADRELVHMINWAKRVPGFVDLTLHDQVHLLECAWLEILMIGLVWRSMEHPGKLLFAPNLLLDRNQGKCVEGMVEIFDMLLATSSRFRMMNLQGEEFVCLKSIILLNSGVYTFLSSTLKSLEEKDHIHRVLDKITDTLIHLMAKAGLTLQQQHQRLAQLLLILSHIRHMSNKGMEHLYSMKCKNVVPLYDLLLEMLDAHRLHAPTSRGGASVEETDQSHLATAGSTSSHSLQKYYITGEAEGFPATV

The nature of assay [15]: qHTS assay to identify small molecule HDAC inhibitors (AID 1259364). Also: potency is read from the fitted curve at half-maximal effect.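 Also: wild-type HCT-116 cells with endogenous class I/II HDAC activity; nearly all actives have a fitted effect of over 45% in size.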 The method in brief:
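HCT-116 (wild type), 1,500 cells/well, overnight; compound 2 hr 37C 5% CO2; HDAC-Glo I/II reagent 30 min RT; luminescence readout.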

The nature of assay [16]: qHTS assay to identify small molecule HDAC inhibitors - cell viability counter screen (AID 1259365). In a few lines: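 HCT-116 (wild type), 1,500 cells/well, overnight 37C/5% CO2; compound in DMSO 2hr; CellTiter-Glo 30min RT; luminescence read.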
The nature of assay [17]: qHTS assay to identify small molecule agonists of the sonic hedgehog signaling (Shh) pathway - cell viability counter screen (AID 1259366). Also: nearly all actives have a fitted effect of over 50% in size. The method in brief: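 CellTiter-Fluor fluorescence read-out, 1 hr at 37C, added after 23hr compound exposure. Cells: 3T3 Gli1-Luc, an NIH/3T3 clone with stably integrated Gli1-Luc reporter, plated 4hr before compound.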
Assay [18] is described as follows: qHTS assay to identify small molecule antagonists of the sonic hedgehog signaling (Shh) pathway - cell viability counter screen (AID 1259367). Also: nearly all actives have a fitted effect of over 55% in size. The method in brief:
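Cytotoxicity was assessed in parallel with Shh reporter activity by measuring live-cell protease fluorescence (CellTiter-Fluor) in NIH/3T3 cells stably carrying Gli1-Luc, treated with compound under conditioned medium stimulation for 23 hr plus 1 hr reagent incubation.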

A short description of assay [19]: qHTS assay to identify small molecule phospholipidosis (PLD) inducers (AID 1259344; active = well fitted curve in the direction sought with a large enough effect; an effect the other way counts as inactive or inconclusive). The method in brief:
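Cells (HepG2, 900 per well) attach for 4 h, receive LipidTOX Red and compound together, incubate 24 h at 37 C, are fixed 30 min with paraformaldehyde/Hoechst, then imaged at one site per well.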

Values without a mark were called inactive. Results filed as inconclusive are left out. The source made the active and inactive calls. Unless noted, calls follow the shape of the dose curve; as a rule, active = well fitted curve in the direction sought with a large enough effect in the repeat runs; inconclusive = weak or mixed curves; inactive = no such curve, though single readings can be large; an effect the other way counts as inactive or inconclusive.

`CCO[Si](C)(OCC)OCC`: the molecule was called inactive in [1], in [6], in assay [12], in [13], in [14] and in assay [16]. Further, the molecule was classed as inactive in assay [18]. For the same molecule, the Potency entry in assay [2], in [3], in assay [4], in assay [5], in assay [7] and in assay [8] was “inactive” throughout. Also, the Potency result in assay [9], in assay [10], in [11], in assay [15] and in assay [17] was “inactive” in each case.
With `O=[N+]([O-])c1ccc(CCO)cc1`, the call in [1], in assay [6], in assay [12], in assay [13], in assay [14] and in assay [16] was inactive. In addition, in assay [18], the call was inactive. The Potency entry in [2], in [3], in assay [4], in [5], in [7] and in assay [8] was “inactive” in each case. In addition, the Potency entry in [9], in [10], in assay [11], in assay [15] and in assay [17] was “inactive” throughout.
Take `Cc1cc(C)c(NC(=O)CN(CC(=O)O)CC(=O)O)c(C)c1Br`: the call in [1], in assay [6], in assay [12], in [13] and in assay [16] was inactive. The Potency result in assay [2], in [3], in [4], in [5], in [7] and in assay [8] was “inactive” throughout. The Potency result in [9], in assay [10], in assay [11], in [19], in [15] and in [17] was “inactive” throughout.
`N#CCc1ccccc1[N+](=O)[O-]`: the molecule was classed as inactive in assay [1], in assay [6], in assay [12], in [13], in assay [16] and in assay [18]. For the same molecule, the Potency entry in assay [2], in assay [3], in assay [4], in assay [5], in assay [7] and in assay [8] was “inactive” each time. The Potency entry in [9], in assay [10], in assay [11], in assay [15] and in assay [17] was “inactive” in each case.
In the case of `OC1OC[C@@H](O)[C@H](O)[C@H]1O` (stereo not given in full), the molecule was classed as inactive in assay [1], in assay [6], in assay [12], in assay [13], in [16] and in assay [18]. The Potency result in assay [2], in assay [3], in assay [4], in [5], in [7] and in assay [8] was “inactive” throughout. Moreover, the Potency result in [9], in assay [10], in assay [11], in assay [15] and in assay [17] was “inactive” throughout.
On to `CCC(=O)/C=C/c1ccc(OC)cc1`, for which the result in assay [1], in [6], in assay [12], in [13], in [14] and in assay [16] was inactive. Further, the outcome in assay [18] was inactive. Besides, the Potency entry in assay [2], in assay [3], in [4], in assay [5], in assay [7] and in assay [8] was “inactive” in each case. The Potency result in [9], in assay [10], in assay [11] and in assay [17] was “inactive” each time. Moreover, the Potency in [15] is 24.3 µM (active).
As for `CCOC(=O)[C@H](CCc1ccccc1)N[C@@H](C)C(=O)N1CCC[C@H]1C(=O)O`, the result in [1], in [6], in assay [12], in [13], in assay [16] and in assay [18] was inactive. Moreover, the Potency entry in assay [2], in [3], in assay [4], in assay [5], in assay [7] and in assay [8] was “inactive” throughout. The Potency result in [9], in [10], in assay [11], in [19], in [15] and in assay [17] was “inactive” throughout.
For `OCC(O)[C@@H](O)[C@H](O)[C@H](O)CO[C@H]1O[C@H](CO)[C@@H](O)[C@H](O)[C@H]1O` (stereo not given in full), the result in assay [1], in assay [6], in assay [12], in [13], in assay [16] and in assay [18] was inactive. Further, the Potency entry in [2], in [3], in assay [4], in assay [5], in assay [7] and in assay [8] was “inactive” each time. Moreover, the Potency result in [9], in assay [10], in [11], in [15] and in assay [17] was “inactive” throughout.
Turning to `OCCCCCCO`, the molecule was classed as inactive in assay [1], in assay [6], in assay [12], in assay [13], in [16] and in assay [18]. The Potency entry in assay [2], in assay [3], in assay [4], in assay [5], in [7] and in assay [8] was “inactive” each time. Also, the Potency result in [9], in assay [10], in assay [11], in [15] and in [17] was “inactive” throughout.
Regarding `CC1=CC(=O)CCC1`, the outcome in assay [1], in assay [6], in assay [12], in assay [13], in assay [16] and in [18] was inactive. Also, the Potency entry in [2], in [3], in assay [4], in [5], in assay [7] and in [8] was “inactive” each time. Also, the Potency result in [9], in assay [10], in [11], in [15] and in assay [17] was “inactive” each time.
Take `COc1cc(C)cc(O)c1`: the molecule was classed as inactive in [1], in [6], in assay [12], in [13] and in assay [16]. Also, the Potency entry in assay [2], in assay [3], in assay [4], in assay [5], in assay [7] and in [8] was “inactive” each time. The Potency result in assay [9], in [10], in assay [11], in assay [15] and in assay [17] was “inactive” in each case.
As to `CC(O)CN(CCCN(C)C)CCCN(C)C` (stereo not given), the molecule was classed as inactive in assay [1], in assay [6], in [12], in [13], in [16] and in [18]. The Potency result in assay [2], in [3], in assay [4], in [5], in assay [7] and in assay [8] was “inactive” each time. Besides, the Potency entry in assay [9], in assay [10], in [11], in [15] and in assay [17] was “inactive” each time.
`CCCCN(CCO)CCO`: the outcome in assay [1], in assay [6], in assay [12], in assay [13], in assay [14] and in assay [16] was inactive. Moreover, in assay [18], the molecule was classed as inactive. Besides, the Potency result in assay [2], in [3], in assay [4], in assay [5], in assay [7] and in assay [8] was “inactive” in each case. The Potency entry in [9], in assay [10], in assay [11], in assay [15] and in assay [17] was “inactive” in each case.
As to `Cc1ccccc1Br`, the molecule was classed as inactive in assay [1], in [6], in assay [12], in assay [13], in assay [16] and in assay [18]. The Potency result in [2], in [3], in assay [4], in [5], in assay [7] and in [8] was “inactive” each time. In addition, the Potency result in assay [9], in assay [10], in assay [11], in assay [15] and in assay [17] was “inactive” throughout.
Consider `CO`, for which the molecule was classed as inactive in assay [1], in [6], in assay [12], in [13], in [16] and in [18]. Further, the Potency entry in assay [2], in assay [3], in [4], in assay [5], in assay [7] and in [8] was “inactive” each time. The Potency result in assay [9], in [10], in [11], in assay [19], in assay [15] and in assay [17] was “inactive” each time.
